Compound activity deposited in PubChem by National Center for Advancing Translational Sciences (NCATS).
An excerpt weighted towards active compounds, which were near 11% of everything screened.
BAZ2B block – blocks human BAZ2B; Q9UIF8; AlphaScreen BAZ2B-H3K14Ac peptide displacement; Potency, µM (titrated, usually from 114 µM), usual class: inhibitors; 4.4% of 360,000 active; AID 504333; also: nearly all actives have a fitted effect of over 60% in size
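AlphaScreen displacement: compounds (up to 110uM) incubated 30 min at room temperature with a preformed 50 nM BAZ2B/50 nM biotinylated H3K14Ac peptide complex in PBS pH 7.4 with Tween-20. Donor and acceptor beads at 10 ug/mL final added, 20 min light-protected before reading.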
JMJD2A Tudor inh – blocks the human JMJD2A Tudor domain | O75164 | AlphaScreen JMJD2A-Tudor / H3K4me3 peptide binding | Potency, µM (doses to about 114 µM), hits mostly inhibitors | 4.4% of 390,000 active | AID 504339; also: nearly all actives have a fitted effect of over 50% in size
G9a inh – blocks human histone lysine methyltransferase G9a | G9a H3K9 monomethylation, AlphaScreen, 2 h | Potency, µM (highest dose often 102 µM), hits mostly inhibitors | 8.8% of 350,000 active | AID 504332 | Q96KQ7; also: nearly all actives have a fitted effect of over 75% in size
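AlphaScreen detection with an anti-monomethyl H3K9 antibody quantified product after a 2 h room-temperature reaction containing 500 nM biotinylated H3K9 peptide, 20 µM SAM and 20 nM enzyme, which had been preincubated 15 min with compound.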
VDR inhibitor – inhibitors of human vitamin D receptor. 0.93% of 400,000 active. Potency, µM, hits mostly inhibitors. VDR-SRC2-3 peptide fluorescence polarization, 2 h. P11473
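Fluorescence polarization assay of small-molecule disruption of VDR binding to coregulator peptide SRC2-3. Compounds and controls pin-transferred, then read after 2 h incubation at ambient room temperature.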
HP1b binding inh – HP1-beta chromodomain-methylated histone interaction inhibition. Potency, µM (top dose mostly 114 µM), most hits filed as inhibitors. 0.56% of 390,000 active. AID 540317. AlphaScreen HP1-beta / biotin-H3K9me3 peptide binding; also: nearly all actives have a fitted effect of over 70% in size
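HP1-beta protein (50 nM final) preincubated 30 min at room temperature with biotinylated H3(1-18)K9me3 peptide (50 nM) in PBS pH 7.4, 0.01% Tween-20, then compound added for 30 min. AlphaScreen streptavidin donor/nickel chelate acceptor beads (10 ug/mL final), 30 min dark, luminescence read.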
PLK1 PBD block – PLK1 (human) polo-box domain binding inhibition | 2.8% of 360,000 active | Potency, µM, usual class: inhibitors | Plk1 PBD binding of FITC phosphopeptide, fluorescence polarization | P53350 | AID 720504; also: series mostly up to about 57 µM; nearly all actives have a fitted effect of over 65% in size
A number is an active result; i = inactive; ? = inconclusive; nt = not tested or not shown; [ ] = remark or other dose. Calls follow the shape of the dose curve; as a rule, active = well fitted curve in the direction sought with a large enough effect; inconclusive = small, poorly fitted or top-dose-only effect, or another doubt; inactive = no such curve, though single readings can be large; an effect the other way counts as inactive or inconclusive.

SMILES	BAZ2B block	JMJD2A Tudor inh	G9a inh	VDR inhibitor	HP1b binding inh	PLK1 PBD block
CC(=O)C(C(C)=O)c1c(Cl)c(O)c(O)c2c(C(=O)c3ccccc3)coc12	45µM	63µM	?	?	?	i
CC(C)(C)OC(=O)NCc1nnc(C(C(=O)OCc2ccccc2)c2ccccc2)s1 (stereo not given)	nt	i	nt	nt	nt	nt
O=C(c1ccccc1Br)N1CCN(Cc2ccc3c(c2)OCO3)CC1	i	i	i	i	i	i
COc1cccc(C(=O)C2CCCN(Cc3cn(CC(N)=O)c4ccccc34)C2)c1 (stereo not given)	i	i	nt	i	i	i
CC(=C\C(=O)O)/C(=C/c1ccco1)C(=O)O	i	i	45µM	i	i	i
Cc1[nH]n(-c2ccccc2)c(=O)c1N=O	i	i	i[12.7 µM]	i	i	i
CN(C)c1ccc(-c2cncnc2-n2ccnc2)cc1	nt	nt	i[0.501 µM]	45µM	nt	nt
CCc1nn(C(C)C(=O)N2CCN(c3cccc(C(F)(F)F)c3)CC2)c(=O)c2cc3occc3n12 (stereo not given)	?	?	i	i	i	nt
COc1ccc(OC)c(N2C(=O)c3cccnc3C2=O)c1	79µM	i	i	i	i	i
Cc1ccc(-c2[nH]nc(N)c2N=Nc2ccccc2C)cc1	?	25µM	?	i	?	i
CC1=CC(C)(C)Nc2ccc(OC(=O)CCN3C(=O)c4ccccc4C3=O)cc21	35µM	i	20µM	i	?	i
O=C(CSc1n[nH]c(-c2cccnc2)n1)Nc1ccc(Br)cc1	i	i	8.91µM	i	i	i
COCCNC(=O)c1ccc(CS(=O)(=O)c2ccccc2OC)o1	i	i	?	i	i	i
CC(=O)Nc1nc(=S)n(-c2ccccc2)[nH]1	?	18µM	4µM	i	?	27µM
Clc1ccc(OCCCCSc2ncccn2)cc1	i	i	?	i	i	30µM
O=C1c2ccccc2C(=O)C1(c1ccccc1)N1CCN(c2cccc(C(F)(F)F)c2)CC1	?	?	10µM	i	i	nt
c1ccc(OCCCCN2CCOCC2)cc1	i	i	i	i	i	i
CC(C)Oc1ccc(C(=O)N2CCN(CCc3ccccn3)CC2)cc1	i	i	i	i	i	nt
Cc1ccccc1C(=O)Oc1ccc(Br)cc1C(=S)N1CCCC1	i	i	45µM	i	i	i
O=C(NCC1CCCO1)C(=O)N/N=C/c1ccc(OCc2ccccc2Cl)cc1 (stereo not given)	nt	45µM	nt	i	i	?
O=C(Cc1ccccc1)Nc1ccc(N2CCCC2)cc1	?	?	8.91µM	i	i	i
COc1ccc(CCN(C)C(=S)NC(=O)c2ccc(F)cc2Cl)cc1OC	i	i	i	i	i	i
CC(=O)Nc1ccc(-c2nc3ccc(Cl)cc3[nH]2)cc1	nt	nt	nt	i	nt	nt
CC(=O)Nc1ccc(S(=O)(=O)NCCCc2ccccc2)cc1	i	i	nt	i	i	i
O=C(NCc1ccccc1F)Nc1nnc([C@H]2C[C@H](O)[C@@H](CO)O2)s1	nt	nt	nt	nt	nt	i
SMILES	BAZ2B block	JMJD2A Tudor inh	G9a inh	VDR inhibitor	HP1b binding inh	PLK1 PBD block
CC(C)(C)c1ccc(C(=O)NNc2ncccc2-n2cccc2)cc1	?	i	?	i	i	i
Cc1ccc(Nc2cc(C(=O)NCc3cccs3)c3ccccc3n2)c(C)c1	nt	i	i	i	i	nt
OCC1=C[C@@H](O)[C@@H]2C=CO[C@@H](OC3O[C@H](CO)[C@@H](O)[C@H](O)[C@H]3O)[C@H]12 (stereo not given in full)	nt	nt	nt	i	nt	nt
O=C(CN1CCN(c2ccccc2)CC1)N1CCc2[nH]c3ccccc3c2C1	50µM	?	?	i	i	i
Cc1cnc(=O)[nH]c1SCC(=O)c1ccc(F)cc1	?	i	7.1µM	?	i	12µM
C=CCOC(=O)C1=C(C)OC(N)=C(C#N)C1c1c(C)nn(-c2ccccc2)c1Cl (stereo not given)	i	i	i	i	i	i
CCOc1cc(CNC(=O)Cn2c(=O)c3cccn3c3ccc(F)cc32)cc(OCC)c1OCC	i	i	i	i	i	nt
CCC(c1nnnn1CCc1ccccc1)N1CCN(C(=O)c2ccco2)CC1 (stereo not given)	50µM	i	50µM	i	i	i
Oc1ccc(C2Nc3cccc4cccc(c34)N2)c(O)c1	?	79.4µM	44.7µM	i	17.8µM	?
Cc1nnc(NC(=O)c2nc(S(=O)(=O)Cc3ccccc3C)ncc2Cl)s1	56µM	?	?	35µM	i	?
Cc1ccc(NC(=O)CSc2ccccc2NC(=O)c2ccccc2Cl)cc1Cl	i	i	i	i	i	i
Cc1ccccc1-n1c(-c2csc(C)c2C)n[nH]c1=S	i	50µM	1µM	i	i	i
CCOC(=O)c1c(NC(=O)CSc2nc(-c3ccccc3)cc(C(F)(F)F)n2)sc(C)c1C	i	i	6.3µM	i	i	nt
Cc1ccc(N2C(=O)CS(=O)(=O)C23C(=O)Nc2ccccc23)cc1C (stereo not given)	i	i	16µM	i	i	nt
Cc1c(C(=O)O)cccc1-n1c(C)cc(/C=N/Nc2ccc([N+](=O)[O-])cn2)c1C	45µM	i[11.4 µM]	45µM	i	i	?
CCOC(=O)CCC(NC(=O)CCCC(=O)NC(CCC(=O)OCC)C(=O)OCC)C(=O)OCC (stereo not given)	i	i	i	i	i	i
CCOc1cc(/C=C2\C(=O)N(CCc3ccc(OC)c(OC)c3)C(C)=C2C(=O)OC)ccc1O	50.1µM	39.8µM	?	i	?	i
COc1ccc(O)c(/C=C2/SC(=S)N(Cc3ccccc3)C2=O)c1	32µM	40µM	4.5µM	?	?	i
CCOc1ccc(Br)cc1S(=O)(=O)Nc1cccnc1	i	i	?	i	i	i
COc1cccc(-c2coc3ccc(Br)cc3c2=O)c1	nt	nt	nt	i	nt	nt
CCC(CC)c1nn2c(=O)cc(COc3ccc(NC(=O)c4ccc(C)cc4)cc3)nc2s1	i	i	i	i	i	nt
